# Compound activity as filed in PubChem BioAssay.
# Pf growth 48h = P. falciparum growth inhibition at 48 hours (one generation); P. falciparum luciferase growth in erythrocytes, 48 h; Potency, µM (doses to about 28.7 µM), for inactives: at the top dose activity change, negative = inhibition, usual class: inhibitors; hit rate 5.9% among 310,000; note: % is set by controls: 0 for no effect and ±100 for the full control effect
#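 In quantitative HTS format, infected erythrocytes bearing luciferase-reporter parasites were treated for a single generation at 37 C. Luminescence after adding detection reagent served as the growth measure.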
# HCV inhibitor = blocks hepatitis C virus; Huh7.5.1 HCVcc-Cre infection, luciferase reporter, 44 h; Potency, µM (doses to about 41.8 µM), inactives show at the top dose activity change, negative = inhibition, actives largely listed as inhibitors; hit rate 3.4% among 340,000; AID 651820; note: % is set by controls: 0 for no effect and ±100 for the full control effect
#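 Cells (1,000/well) were plated 4 h before compound, then infected with HCVcc-Cre virus (~0.5 moi). After 44 h further culture, infection was read as luciferase luminescence following a 15 min substrate incubation at room temperature.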
# Pf growth 96h = inhibits malaria parasite growth, 96 h | P. falciparum luciferase reporter growth, 96 h | Potency, µM (series often up to 28.7 µM), for the others: at the top dose activity change, negative = inhibition, actives largely listed as inhibitors | hit rate 6.9% among 320,000; note: % is set by controls: 0 for no effect and ±100 for the full control effect
#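 Compounds incubated with erythrocytes infected by luciferase-expressing P. falciparum (2% hematocrit, 0.05% parasitemia final) for 96 hours, 37 C in 5% CO2. Growth inhibition scored as decreased luciferase luminescence.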
# VACV Venus inh = inhibitors of vaccinia virus (Venus reporter) | hit rate 0.46% among 330,000 | Vaccinia virus Venus reporter expression, fluorescence | Potency, µM (series often up to 36.5 µM), for inactives: at the highest dose activity change, negative = inhibition, most hits filed as inhibitors | AID 720580; calls by dose curve; tested in A549 cells; note: % is set by controls: 0 for no effect and ±100 for the full control effect; nearly all actives have a fitted effect of over 30% in size
# Vaccinia mCherry = vaccinia inhibition (mCherry reporter); Vaccinia virus mCherry reporter infection, fluorescence; Potency, µM (titrated, usually from 36.5 µM), for inactives: at the top dose activity change, negative = inhibition, most hits filed as inhibitors; hit rate 0.63% among 310,000; AID 720579; calls by dose curve; tested in A549 cells; note: % is set by controls: 0 for no effect and ±100 for the full control effect; nearly all actives have a fitted effect of over 35% in size
# NS1 function inh = blocks influenza NS1 protein function | Potency, µM (titrated, usually from 46.1 µM), inactives show top-dose activity, positive = more growth | hit rate 0.4% among 270,000; calls by dose curve; note: actives are rising curves; nearly all actives have a fitted effect of over 50% in size
#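 Recovery from NS1-induced slow growth read by OD600 in budding yeast switched to galactose assay medium (pH 6.0, -URA) at 1:100 dilution. Compound 23 nl per well; the matching strain lacking NS1 serves as control.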
# * marks the source's active call; other numbers are inactive results; i = inactive; ? = inconclusive; . = no result shown; [ ] = another dose, or the depositor's remark. Shown are actives, neighbours in structure and some others; about 11% of the full set was active somewhere. Unless noted, calls come from the whole dose curve; as a rule, active = well fitted inhibition curve with a large enough effect; inconclusive = small, poorly fitted or top-dose-only effect, or another doubt; inactive = no such curve, though single readings can be large or run the other way. Potency is the fitted concentration of half-maximal effect.
SMILES,Pf growth 48h,HCV inhibitor,Pf growth 96h,VACV Venus inh,Vaccinia mCherry,NS1 function inh
CN(C(=S)NC(=O)c1ccccc1Br)C1CCCCC1,-12%,-1%,4.7µM*,-15%,-20%,-10%
CSCCC(NC(=O)C1CCC(C)CC1)C(=O)N1CCN(c2ccccn2)CC1 (stereo unspecified),-1%,-11%,?,.,.,-12%
O=C(c1cccs1)N1CCN(c2nc3c(F)cc(F)cc3s2)CC1,-7%,-20%,?,-18%,-4%,.
COc1ccc(CCNCC(=O)Nc2ccccc2C(F)(F)F)cc1,13µM*,-17%,-28%,-2%,5%,.
Nc1nc(N)c(N=Nc2ccc(Cl)cc2)c(=O)[nH]1,-8%,5.6µM*,3%,.,.,.
Cc1ccc(Cl)cc1OCC(=O)NCCOC(=O)Nc1sc(=S)n(C)c1C,0%,?,-28%,-19%,-18%,0%
COc1cccc(-c2csc(N3CCN(C(=S)Nc4ccccc4)CC3)n2)c1,?,-19%,?,-15%,-20%,22%
COc1ccc(OC)c(Nc2nc(-c3sc(NC(=O)CC(C)C)nc3C)cs2)c1,6.6µM*,2.8µM*,10µM*,?,?,10%
CCc1sc(NC(=O)CN2CCOCC2)nc1-c1ccccc1,7%,?,.,-8%,-26%,-14%
COc1cc(NC(=O)c2cc(Cl)ccc2Cl)ccc1-c1cc2ccccc2oc1=O,?,.,12µM*,-9%,-14%,-6%
COC(=O)C1=C(c2ccc(F)cc2OCc2ccccc2)C[C@@H]2CC[C@H]1N2C(=O)NCCNC(C)=O,?,11%,?,-15%,-27%,.
O=C(Cn1c(=S)[nH]c2ccccc2c1=O)N1CCN(c2ccccc2)CC1,9%,?,?,-7%,-13%,.
O=C(O)CN1C(=O)c2ccc(Oc3ccc4c(c3)C(=O)N(CC(=O)O)C4=O)cc2C1=O,2.1µM*,22%,50%,.,.,1%
CCN(CC)CCCNc1nc2ccccc2c2nc(-c3ccncc3)nn12,6.6µM*,?,4.1µM*,11µM*,?,2%
CN1CCN(c2ccccc2NC(=O)c2ccc(-c3cccc([N+](=O)[O-])c3)o2)CC1,10µM*,5.6µM*,?,?,i,-7%
COc1ccc(NC(=O)CSc2cccc3cccnc23)c(OC)c1,34%,-6%,-15%,2%,i,-7%
O=C(O)c1cccc2c1C(=O)N(CC1CCCO1)C2 (stereo unspecified),34%,9%,?,-2%,7%,0%
O=C(c1nc(-c2ccccc2)n(-c2ccccc2)n1)N1CCN(S(=O)(=O)c2ccccc2)CC1,9.3µM*,-48%,.,-27%,?,9%
O=C(NCCN1CCCC1)c1ccc2c(c1)N(Cc1ccccc1)C(=O)c1ccccc1S2(=O)=O,8.3µM*,?,29%,.,.,-5%
CC(=O)Nc1cccc(C(=O)/C=C/c2ccc(Br)cc2)c1,?,?,26%,11µM*,22µM*,-7%
CCCCCOc1ccc(NC(=O)CSc2cccc3cccnc23)cc1,10µM*,1%,5.2µM*,7%,-10%,-3%
NC(=O)/C(=C/c1ccco1)NC(=O)/C=C/c1ccccc1,-3%,7%,?,.,.,8%
CCOc1ccc(/C=C2\SC(=S)NC2=O)cc1OC,-11%,-2%,13µM*,-4%,i,-46%
CC(c1ccccc1)n1c(-c2ccc(C(C)(C)C)cc2)n[nH]c1=S (stereo unspecified),20%,-8%,4.7µM*,-7%,-3%,-50%
CCCn1nc(NC(=O)CC(C)C)c2cc3cccc(C)c3nc21,?,-6%,?,-10%,-8%,7%
CN(Cc1ccccc1)C(=O)c1ncn2c1C(=O)N(C)CC2,.,.,.,-13%,7%,.
O=C(NC(=S)NC1CCS(=O)(=O)C1)c1ccccc1Br (stereo unspecified),-4%,19%,5.9µM*,-15%,i,13%
CC(c1ccccc1)n1c(-c2ccccc2)n[nH]c1=S (stereo unspecified),.,.,.,-12%,24%,.
